14-3-3 Bad PPI = disrupts binding of bovine 14-3-3 zeta to phospho-Bad peptide; P63103; TR-FRET 14-3-3zeta/Dy647-pBad peptide displacement, 1 h; inhibition, % at 21.7 µM; actives 0.71% (n = 220,000); AID 781;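 active = inhibition above about 70%, limit read from the data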;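 note: 0% = full 14-3-3 plus peptide FRET controls and 100% = background without 14-3-3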
Mcl1-Noxa inh = disrupts binding of human Mcl-1 to Noxa peptide | Q07820 | TR-FRET Mcl-1/Noxa peptide binding, 2 h | inhibition, % at 21.7 µM | actives 1.5% (n = 220,000);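 active = compounds that cut the protein-peptide binding signal by more than 50% relative to plate controls in a single-dose test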;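 note: His-tagged Mcl-1 with rhodamine Noxa BH3 peptide and terbium anti-His antibody; 0% = Mcl-1 plus Noxa peptide wells and 100% = peptide-only wells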
Hck Nef HTS = blocks Nef-activated human Hck kinase. AID 463187. actives 0.68% (n = 220,000). inhibition, % at 20 µM. P08631. Recombinant Hck-YEEI plus Nef, Z-Lyte FRET kinase assay;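 active = Hck-Nef kinase inhibition above about 50%, limit read from the data; inactive = inhibition below that limit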;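 note: 0% = DMSO with Hck plus Nef and 100% = Hck alone without Nef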
Target sequence (P08631 whole entry, looked up): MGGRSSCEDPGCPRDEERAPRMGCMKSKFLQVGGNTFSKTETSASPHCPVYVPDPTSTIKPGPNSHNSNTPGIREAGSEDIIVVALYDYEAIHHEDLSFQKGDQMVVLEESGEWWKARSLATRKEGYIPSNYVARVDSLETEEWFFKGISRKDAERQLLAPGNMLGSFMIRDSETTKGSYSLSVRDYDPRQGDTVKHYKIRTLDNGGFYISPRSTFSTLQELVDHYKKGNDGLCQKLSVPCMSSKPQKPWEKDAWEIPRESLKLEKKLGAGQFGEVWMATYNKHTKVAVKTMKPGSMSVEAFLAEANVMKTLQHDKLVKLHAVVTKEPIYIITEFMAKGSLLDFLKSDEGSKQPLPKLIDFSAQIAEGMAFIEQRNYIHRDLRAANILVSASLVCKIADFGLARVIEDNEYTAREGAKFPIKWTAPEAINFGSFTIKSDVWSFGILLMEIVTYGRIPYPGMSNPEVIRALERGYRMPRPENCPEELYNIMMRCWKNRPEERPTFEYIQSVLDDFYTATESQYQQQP
Mcl-1 Bim block = disrupts Bim peptide binding to human Mcl-1. Bead-based flow cytometry, Bim peptide-Mcl-1 binding. inhibition, % at 10 µM. actives 0.1% (n = 190,000). AID 1009; in the data active = inhibition above about 40%;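 note: 0% = no compound tracer wells and 100% = peptide blocker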
Pf gametocyte = P. falciparum stage V gametocyte viability inhibition; inhibition, % at 10.9 µM; P. falciparum stage V gametocytes, ATP luminescence, 24 h; actives 0.065% (n = 150,000);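 active = inhibition above the mean plus 3 SD of compounds within the control limits, set per campaign, cut at about 38% in these data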;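 note: 0% = DMSO wells and 100% = medium only without gametocytes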
Mcl1-Bid inh = Mcl-1/Bid interaction inhibition | TR-FRET Mcl-1/Bid-Dy647 peptide binding, 1536-well | inhibition, % at 21.7 µM | actives 0.97% (n = 220,000);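 active = compounds that cut the binding signal by more than half at the single screening dose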;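 note: His-tagged Mcl-1 with europium anti-His antibody binding Bid BH3 peptide; 0% = Mcl-1 plus peptide wells and 100% = peptide-only wells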
* marks the source's active call; other numbers are inactive results; nt = not tested or not shown; [ ] = another dose, or the depositor's remark. Compounds with a hit are over-represented: about 2.9% of the library has one in this group of screens.

SMILES	14-3-3 Bad PPI	Mcl1-Noxa inh	Hck Nef HTS	Mcl-1 Bim block	Pf gametocyte	Mcl1-Bid inh
COc1ccc(NC(=O)Cc2ccc(-c3ccccc3)cc2)cn1	-18	12	18	-1	5	-26
Cc1cccc(NC(=O)Cn2c(=O)n(CCC(=O)NC3CCCC3)c(=O)c3ccccc32)c1	3	5	-24	-5	18	-12
Cc1ccc(C2Nc3cccc4cccc(c34)N2)s1	-6	42	-1	-3	nt	-24
CSc1c(C#N)c(N)nc2sc(C(=O)c3ccc(Cl)c(Cl)c3)c(N)c12	40	21	21	nt	nt	52*
Cc1ccc(-c2nnc3c4ccccc4c(C)nn23)cc1S(=O)(=O)N1CCN(CCO)CC1	-4	18	-1	1	nt	-10
CCc1cccc2cc3c(N)c(C(=O)Nc4ccc(S(=O)(=O)N5CCCC5)cc4)sc3nc12	-4	30	0	-5	-23	-27
Cc1ccccc1-c1ccc(Nc2ccc(N3CCOCC3)cc2)nn1	43	69*	3	1	nt	12
COc1cccc2cc(-c3csc(CCn4nc(C)cc4C)n3)c(=O)oc12	0	9	2	0	-2	-5
Cc1cc(NS(=O)(=O)c2ccc(Nc3nc(-c4sc(NC(=O)c5ccccc5)nc4C)cs3)cc2)no1	7	117*	-1	1	nt	-27
CC(C)Sc1nc(N)c2c3c(sc2n1)CN(C)CC3	8	58*	-1	-2	nt	-14
COc1ccc(-c2ccc(/C=N/NC(=O)c3cccnc3)o2)c([N+](=O)[O-])c1	79*[fluorescence artefact?]	74*	-2	1	nt	38
CC1CCN(C(=S)NC(=O)c2ccccc2)CC1	-4	3	4	-5	-36	6
Cc1[nH]c2ccccc2c1C(c1ccncc1)N1CCC(C)CC1 (centres undefined)	-9	0	-20	-2	nt	-12
COc1cc(/C=N/N(c2ccccc2)c2ccccc2)ccc1O	nt	nt	nt	nt	-4	nt
CCC(CC)NC(=O)COC(=O)c1cc(Br)ccc1Cl	-2	0	1	3	11	97*
CCOC(=O)C1=C(C)NC(C)=C(C(=O)OCC)C1C(=O)OCC(=O)N1CCc2ccccc2C1	-14	13	4	-3	-3	-14
CCOc1ccccc1CN1CCN(S(=O)(=O)CC)CC1	94*	20	1	2	nt	39
Cc1ccc(-c2nc(C3CCCN(S(=O)(=O)c4ccc(C)cc4)C3)no2)cc1 (centres undefined)	-12	-4	0	-1	nt	-4
Cc1cc(C)c2cc3c(N)c(C(=O)Nc4c(C)[nH]c(=O)[nH]c4=O)sc3nc2c1	33	54*	1	-24	16	-28
Cc1ccc2[nH]c3nc(N/N=C/c4cccc(O)c4)nnc3c2c1	nt	nt	nt	nt	4	nt
C/C(=N\Nc1nc(C(C)(C)C)cs1)c1ccc(O)cc1	nt	nt	nt	nt	-26	nt
COc1ccccc1-n1cnnc1SCC(=O)Nc1cccnc1Cl	-2	16	-5	-1	nt	-4
CCS(=O)(=O)N1CCN(C(=O)c2ccccc2)CC1	-2	5	-9	0	nt	-29
CCCOc1ccc(C2C(C(=O)OC)=CN(CCOC)C=C2C(=O)OC)cc1	-14	7	56*	1	nt	-22
Cn1c(=O)c2c(nc(N3CCCCCC3)n2CC(O)COc2ccccc2)n(C)c1=O (centres undefined)	72*	9	2	5	-11	-5
SMILES	14-3-3 Bad PPI	Mcl1-Noxa inh	Hck Nef HTS	Mcl-1 Bim block	Pf gametocyte	Mcl1-Bid inh
CC[N+]1=CN(c2ccccc2)C(C)=CC1(C)C	82*[fluorescence artefact?]	8	5	2	-10	-69
CC(C)(/C=N/NC(=O)CSCc1ccc(Cl)cc1)CCC#N	-9	10	23	0	-25	-19
CCCCCCc1cc2cc(-c3nnc(-c4ccccc4O)o3)c(=O)oc2cc1O	nt	0	-17	nt	-37	-1
O=C1COc2ccc(N3C(=O)C=CC3=O)cc2N1	-1	57*	-81	-3	nt	-35
CN1C(=O)/C(=C/c2cn(CC(=O)NCc3ccco3)c3ccccc23)NC1=S	5	73*	35	8	nt	-22
CCOC(=O)N1CCC(NC(=O)CN(C)S(=O)(=O)c2cc3c(cc2Cl)NC(=O)CO3)CC1	nt	15	-16	1	nt	-30
COC(=O)Nc1nc(Sc2ncc(C(F)(F)F)cc2Cl)n[nH]1	8	2	3	-3	2	-8
O=C(C1=C[C@@H](c2coc3ccccc3c2=O)C[C@@H](OCc2ccc(CO)cc2)O1)N1CCCCCCC1	2	-30	7	-1	nt	-2
COc1ccc(-c2csc(Nc3ccc(S(N)(=O)=O)cc3)n2)cc1	70*[fluorescence artefact?]	53*	1	1	-15	-5
CC(=O)c1cccc(S(=O)(=O)N(C)C2CCN(C)CC2)c1	2	12	19	0	-10	7
COc1cccc(-c2nc(CS(=O)(=O)CC(=O)N3CCc4ccccc43)c(C)o2)c1	-1	10	2	-3	nt	-9
CCOc1cccc2cc(-c3cn4cc(C)ccc4n3)c(=O)oc12	55	12	21	0	nt	80*
COc1ccc(N2CCC(CNC(=O)Nc3ccc(Cl)cc3)C2)cc1 (centres undefined)	-3	76*	29	2	-15	-55
CCSc1nc2c(c(=O)[nH]1)C(c1ccncc1)C(C(=O)OC(C)C)=C(C)N2 (centres undefined)	-13	16	5	0	-26	-21
O=C(O)c1cc(-c2ccc(/C=C3\NC(=O)N(c4ccccc4)C3=O)o2)ccc1Cl	8	73*	-6	nt	-15	-14
CCCCNC(=O)c1c(N)n(/N=C/c2ccccn2)c2nc3ccccc3nc12	81*	32	49	-3	nt	32
N/C(=N\OC(=O)CCCOc1ccccc1)c1ccc(Br)cc1	3	-7	2	-2	nt	-13
O=C1NC[C@H](c2ccccc2)OC(=O)[C@H](Cc2ccc(F)cc2)CC/C=C/C[C@H]1CC(=O)N(CCO)Cc1ccccc1	nt	nt	nt	nt	-12	nt
O=C(O)[C@H](Cc1ccccc1)N1Cc2ccccc2C1=O	63	19	16	0	nt	72*
O=C(Nc1cccnc1)c1ccc(S(=O)(=O)c2ccc(Cl)cc2)cc1	85*	7	14	0	19	-19
O=C(O)c1ccc(-n2cccc2/C=C2/NC(=O)N(c3cccc(Cl)c3)C2=O)cc1	80*	74*	49	0	-15	-41
CCn1cc(C(=O)NCc2ccco2)c(=O)c2cc(S(=O)(=O)N3CCCC3)ccc21	0	-2	23	1	0	-2
O=C(Nc1ccccc1SCC1CSc2nc3ccccc3c(=O)n21)c1ccccc1 (centres undefined)	3	-10	1	0	6	-10
Cc1cc(S(=O)(=O)N2CCCC2C(=O)N2CCOCC2)c(C)cc1Cl (centres undefined)	-7	7	0	0	-18	9
Cc1ccc(NC(=O)CSc2nc3ccccc3c3nc4ccccc4n23)cc1	54	20	40	1	nt	62*
COc1cccc(NC(=O)CSc2nc3ccccc3n2C)c1	6	-9	0	-21	nt	85*

Screening results (PubChem)
